BAZ2B block: qHTS Assay for Inhibitors of BAZ2B; AID 504333, 2011; Potency, µM (highest dose often 114 µM), inactives show at the highest dose activity change, negative = inhibition, hits mostly inhibitors; AlphaScreen BAZ2B-H3K14Ac peptide displacement; Bromodomain adjacent to zinc finger domain protein 2B (Homo sapiens), Q9UIF8; 4.4% of 360,000 active; also: % is scaled to controls: 0 for no effect and ±100 for the full control effect; nearly all actives have a fitted effect of over 60% in size
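Complex of BAZ2B and biotin-H3K14Ac (50 nM apiece) forms over 30 min at RT, then faces library compounds up to 110 uM for another 30 min; AlphaScreen beads added, 20 min dark incubation, luminescence read.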
G9a inh: qHTS Assay for Inhibitors of Histone Lysine Methyltransferase G9a; Histone-lysine N-methyltransferase EHMT2 (Homo sapiens), Q96KQ7; G9a H3K9 monomethylation, AlphaScreen, 2 h; Potency, µM (top dose mostly 102 µM), without a hit: at the top dose activity, negative = inhibition, usual class: inhibitors; 8.8% of 350,000 active; also: % is scaled to controls: 0 for no effect and ±100 for the full control effect; nearly all actives have a fitted effect of over 75% in size
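Readings reflect AlphaScreen signal from monomethyl-H3K9 antibody detection. HMT at 20 nM; substrate b-H3K9 500 nM; cofactor SAM 20 uM; 2 h RT reaction; compounds tested as titrations in qHTS with 15 min preincubation.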
HP1b binding inh: HTS for Inhibitors of HP1-beta Chromodomain Interactions with Methylated Histone Tails; Chromobox protein homolog 1 (Homo sapiens), P83916; 0.56% of 390,000 active; AID 540317, 2011; Potency, µM (series often up to 114 µM), without a hit: at the top dose activity change, negative = inhibition, most hits filed as inhibitors; AlphaScreen HP1-beta / biotin-H3K9me3 peptide binding; also: nearly all actives have a fitted effect of over 70% in size
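Compound inhibition of the preformed complex between 50 nM HP1-beta and 50 nM biotinylated H3K9me3 peptide was read by AlphaScreen. Buffer was PBS pH 7.4 with 0.01% Tween-20. Incubations ran 30 min at room temperature, with 10 ug/mL donor/acceptor beads.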
JMJD2A Tudor inh: qHTS Assay for Inhibitors of JMJD2A-Tudor Domain | 4.4% of 390,000 active | Potency, µM (highest dose often 114 µM), without a hit: top-dose activity change, negative = inhibition, most hits filed as inhibitors | Lysine-specific demethylase 4A (Homo sapiens), O75164 | AlphaScreen JMJD2A-Tudor / H3K4me3 peptide binding; also: % is scaled to controls: 0 for no effect and ±100 for the full control effect; nearly all actives have a fitted effect of over 50% in size
Target sequence (O75164 whole entry, looked up, the tested form may be a part): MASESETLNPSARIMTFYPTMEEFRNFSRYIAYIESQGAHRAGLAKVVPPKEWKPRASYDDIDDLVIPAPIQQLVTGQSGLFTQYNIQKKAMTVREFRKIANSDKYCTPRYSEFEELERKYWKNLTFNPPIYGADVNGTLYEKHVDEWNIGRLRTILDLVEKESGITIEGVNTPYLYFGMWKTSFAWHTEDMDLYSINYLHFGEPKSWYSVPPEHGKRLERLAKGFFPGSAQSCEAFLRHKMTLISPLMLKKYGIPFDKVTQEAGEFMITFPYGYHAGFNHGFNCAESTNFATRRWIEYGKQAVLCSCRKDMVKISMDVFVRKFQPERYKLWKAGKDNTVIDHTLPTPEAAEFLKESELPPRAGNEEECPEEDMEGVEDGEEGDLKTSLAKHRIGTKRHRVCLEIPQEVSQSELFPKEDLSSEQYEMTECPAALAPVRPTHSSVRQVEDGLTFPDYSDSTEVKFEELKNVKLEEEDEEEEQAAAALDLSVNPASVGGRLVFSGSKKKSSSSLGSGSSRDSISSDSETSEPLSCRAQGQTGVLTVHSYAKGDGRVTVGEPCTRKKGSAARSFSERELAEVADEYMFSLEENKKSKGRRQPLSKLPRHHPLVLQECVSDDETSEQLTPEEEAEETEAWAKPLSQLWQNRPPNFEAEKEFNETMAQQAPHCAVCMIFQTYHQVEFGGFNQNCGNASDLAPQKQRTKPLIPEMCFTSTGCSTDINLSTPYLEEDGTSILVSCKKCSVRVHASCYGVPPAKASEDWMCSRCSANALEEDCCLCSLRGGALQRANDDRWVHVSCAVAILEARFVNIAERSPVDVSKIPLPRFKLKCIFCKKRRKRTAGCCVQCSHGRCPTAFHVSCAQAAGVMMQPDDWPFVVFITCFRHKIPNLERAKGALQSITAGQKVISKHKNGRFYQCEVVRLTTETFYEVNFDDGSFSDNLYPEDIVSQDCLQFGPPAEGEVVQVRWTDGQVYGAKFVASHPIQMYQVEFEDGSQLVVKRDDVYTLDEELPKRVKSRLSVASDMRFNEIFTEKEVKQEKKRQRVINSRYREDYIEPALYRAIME
L3MBTL1 inh: qHTS Assay for the Inhibitors of L3MBTL1 | AlphaScreen L3MBTL1–H3K9me1 peptide binding | Lethal(3)malignant brain tumor-like protein 1 (Homo sapiens), Q9Y468 | 0.66% of 230,000 active | Potency, µM (series often up to 57.1 µM), without a hit: at the highest dose activity, negative = inhibition, usual class: inhibitors; also: % is scaled to controls: 0 for no effect and ±100 for the full control effect; nearly all actives have a fitted effect of over 60% in size
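First, the protein-peptide complex forms for 30 min at room temperature (L3MBTL1 50 nM, biotinylated H3K9me1 peptide 75 nM). Next, compounds are pin-transferred and incubated 30 min. Finally, AlphaScreen beads are added and read after 30 min.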
Numbers without * were called inactive; [ ] = another dose, or the depositor's remark. Only some compounds are listed: those with a hit (about 11% of all), similar ones and a draw of the others. Calls follow the shape of the dose curve; as a rule, active = well fitted inhibition curve with a large enough effect; inconclusive = small, poorly fitted or top-dose-only effect; inactive = no such curve, though single readings can be large or run the other way. Potency is read from the fitted curve at half-maximal effect.

For CC1=NN(c2nc(-c3ccc(C)cc3)cs2)C(=O)C1N=Nc1cccc(O)c1 (centres undefined) the results were BAZ2B block inconclusive, G9a inh 39.8µM*, HP1b binding inh inconclusive, JMJD2A Tudor inh 14.1µM* and L3MBTL1 inh inconclusive.
Screening O=c1[nH][nH]c(C(F)(F)F)c1C=Nc1cccc(Cl)c1 returned BAZ2B block -3.9%, G9a inh inconclusive, HP1b binding inh 23.1%, JMJD2A Tudor inh -19.1% and L3MBTL1 inh 3.1%.
`O=C(CCC1N=C2c3ccccc3N=C(SCc3cccc(F)c3)N2C1=O)NC1CCCCC1` (centres undefined) gave BAZ2B block -3.5%, G9a inh 2.9%[59 µM], HP1b binding inh 25.7% and JMJD2A Tudor inh -9.3%.
Screening CCc1nc(SCC(=O)c2ccc3c(c2)OCCO3)c2ccccc2n1 returned BAZ2B block 20.2%, G9a inh 8.91µM*, HP1b binding inh 40.2%, JMJD2A Tudor inh 0.0% and L3MBTL1 inh 17.0%.
Screening CCn1c(SCc2c(F)cccc2Cl)nc(=O)c2c(C(=O)OC)cc(C3CC3)nc21 returned BAZ2B block -12.6%, G9a inh -26.8%[59 µM], HP1b binding inh 13.4%[57 µM] and JMJD2A Tudor inh -32.1%.
Screening CC(=O)N1c2ccc(S(=O)(=O)NCC3CCC(C(=O)Nc4cc(C)ccc4C)CC3)cc2CC1C (centres undefined) returned BAZ2B block 1.7%, G9a inh -5.5%[59 µM], HP1b binding inh 11.2% and JMJD2A Tudor inh -12.8%.
For Cc1ccc(C(=O)OCC(=O)c2ccc(Br)cc2)cc1S(=O)(=O)N1CCOCC1 the results were HP1b binding inh 19.7% and JMJD2A Tudor inh -14.2%.
`COc1ccc(NC(C)=O)cc1NC(=O)c1ccc2ccccc2c1` gave BAZ2B block -25.6%, G9a inh 16.6%[59 µM], HP1b binding inh 51.8% and JMJD2A Tudor inh -20.3%.
For COc1ccc(CCNCC(O)COc2ccc(OC)cc2C(C)(C)C)cc1 (centres undefined) the results were BAZ2B block 70.8µM*, G9a inh 44.7µM*, HP1b binding inh inconclusive and JMJD2A Tudor inh 3.55µM*.
`CCOC(=O)C1=C(C)NC(SC)=NC1c1ccc(OC)cc1` (centres undefined) gave BAZ2B block 3.1%, G9a inh inconclusive, HP1b binding inh 28.5%, JMJD2A Tudor inh -20.3% and L3MBTL1 inh 8.0%.
For CCCCCCCC#Cc1ccccc1/C=N/S(=O)c1ccc(C)cc1 (centres undefined) the results were BAZ2B block 24.6%, G9a inh 0.794µM*, HP1b binding inh 171.0%, JMJD2A Tudor inh 8.91µM* and L3MBTL1 inh 7.9%.
Screening COc1cc2c(cc1NC(=O)COC(=O)CNS(=O)(=O)c1ccc(C)cc1)oc1ccccc12 returned BAZ2B block 7.7%, G9a inh 39.8µM*, HP1b binding inh 35.3%, JMJD2A Tudor inh -7.6% and L3MBTL1 inh 2.1%.
Cc1cccc(C)c1-n1c(C)cc(/C=N/NC(=O)c2ccncc2)c1C was read as BAZ2B block inconclusive, G9a inh inconclusive, HP1b binding inh 15.0%, JMJD2A Tudor inh inconclusive and L3MBTL1 inh -8.4%.
For O=S(=O)(Nc1ccc(F)c(C(F)(F)F)c1)c1ccc(N2CCCCS2(=O)=O)cc1 the results were BAZ2B block 11.7%, G9a inh 21.0%[59 µM], HP1b binding inh 66.5% and JMJD2A Tudor inh -7.9%.
For Cc1nc2cc(-c3ccc(Cl)cc3)nn2c(NCCN(C)C)c1C the results were BAZ2B block -34.9%, G9a inh 70.8µM*, HP1b binding inh 11.6%, JMJD2A Tudor inh -34.3% and L3MBTL1 inh -16.3%.
For CCN(Cc1ccccc1)C(=O)Nc1ccc2c(c1)N(C)C(=O)c1ccccc1S2 the results were BAZ2B block -34.1%, G9a inh -28.5%[59 µM], HP1b binding inh 6.3% and JMJD2A Tudor inh -20.5%.
For O=[N+]([O-])c1ccccc1/C=N/N1CCN(c2ccc(Cl)cc2)CC1 the results were BAZ2B block 14.1µM*, G9a inh 17.8µM*, HP1b binding inh inconclusive, JMJD2A Tudor inh inconclusive and L3MBTL1 inh inconclusive.
`CCOC(=O)C1=C(C)N(c2ccc(C)c(C)c2)C(=O)/C1=C\c1ccco1` gave BAZ2B block 31.6µM*, G9a inh 35.5µM*, HP1b binding inh -51.0%, JMJD2A Tudor inh 31.6µM* and L3MBTL1 inh -6.9%.
For Cc1cc(C)c(NC(=O)Cc2csc(C)n2)c(Cl)c1 the results were BAZ2B block 0.5%, G9a inh 7.7%[59 µM], HP1b binding inh 15.0% and JMJD2A Tudor inh -12.3%.
O=C1Nc2ccccc2/C1=N\c1sc2c(c1C(=O)Nc1ccccc1)CCCC2 was read as BAZ2B block -24.6%, G9a inh 12.6µM*, HP1b binding inh 3.1%, JMJD2A Tudor inh inconclusive and L3MBTL1 inh 15.5%[11.4 µM].
For Cc1ccc(C)c(NC(=O)c2cnc3n(c2=O)CCS3)c1 the results were BAZ2B block -17.6%, G9a inh 56.2µM*, HP1b binding inh 46.6%, JMJD2A Tudor inh -7.6% and L3MBTL1 inh -1.5%.
`CCn1c(O)c(C#N)c(C)cc1=O` gave BAZ2B block -12.5%, G9a inh 44.7µM*, HP1b binding inh 15.3%, JMJD2A Tudor inh -12.8% and L3MBTL1 inh -10.4%.
Screening CCN(CC)C(=O)c1sc2c(c1C)c(=O)n(-c1ccccc1)c(=O)n2CC(=O)N(CC)c1cccc(C)c1 returned BAZ2B block -13.5%, G9a inh -0.3%[59 µM], HP1b binding inh -5.3% and JMJD2A Tudor inh -15.0%.
O=[N+]([O-])c1ccc(/C=N/n2cn[nH]c2=S)cc1 was read as BAZ2B block -32.4%, G9a inh 7.94µM*, HP1b binding inh 21.8%, JMJD2A Tudor inh 7.08µM* and L3MBTL1 inh 4.4%.
For O=C(Nc1nnc(C2CC2)o1)c1ccc(S(=O)(=O)N2CCCCC2)cc1 the results were BAZ2B block 56.2µM*, G9a inh 17.0%, HP1b binding inh 46.3% and JMJD2A Tudor inh inconclusive.
For COc1cc2nc(CN(CCC(C)C)Cc3nc4cc(OC)c(OC)cc4c(=O)[nH]3)[nH]c(=O)c2cc1OC the results were BAZ2B block 17.2%, G9a inh inconclusive, HP1b binding inh 49.9%, JMJD2A Tudor inh -6.2% and L3MBTL1 inh 4.3%.
`Clc1ccc2ccc3cccnc3c2n1` gave BAZ2B block 40.7%, G9a inh 12.5%, HP1b binding inh -9.0% and JMJD2A Tudor inh -11.1%.
Screening C=CCNCCCCOc1ccc(C)cc1[N+](=O)[O-] returned BAZ2B block 56.2µM*, G9a inh 12.6µM*, HP1b binding inh 17.8µM*, JMJD2A Tudor inh 7.94µM* and L3MBTL1 inh 1.5%.
Screening CCN(CC(=O)Nc1ccc(NC(C)=O)cc1)C(=O)c1ccccc1SCc1c(C)noc1C returned BAZ2B block 56.2µM*, G9a inh 39.8µM*, HP1b binding inh 2.3%, JMJD2A Tudor inh -31.7% and L3MBTL1 inh 4.8%.
`Cn1cccc1/C=C1\SC(=S)N(NC(=O)c2ccc(F)cc2)C1=O` gave BAZ2B block 35.5µM*, G9a inh 9.0%, HP1b binding inh -38.4%, JMJD2A Tudor inh inconclusive and L3MBTL1 inh inconclusive.

Compound activity deposited in PubChem by National Center for Advancing Translational Sciences (NCATS).
